These results are taken from PubChem BioAssay (NCI).

Among the test systems are NCI-H23 lung; NCI-H226 lung; NCI-H322M lung; HOP-62 NSCLC; NCI-H460 lung; HOP-92 NSCLC; NCI-H522 lung; A549/ATCC NSCLC; 786-0 renal; COLO 205 colon; DU-145 prostate; K-562 leukemia; MALME-3M melanoma; MDA-MB-231 breast; RXF 393 renal; SF-268 CNS; SF-295 CNS; SF-539 CNS; UACC-257 melanoma; M14 melanoma.
Common to all, as to test: NCI-60 one-dose screen, 48 h (100 = growth as untreated, 0 = no growth, -100 = all killed)
What all share (details): 10 µM unless noted

Structures are written as SMILES. Several values for one entry are separate records, joined by “and”; a condition that tells them apart may be missing. Identical values can stand only once. The panel holds about 83,000 compounds, 20% with a hit somewhere; the sample as a whole holds those more often.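 Cells were grown in 96-well plates and exposed to the test compound at a single concentration for 48 hours; results are reported as percent growth, with values below 10 considered active.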 Activity calls are given as the source filed them.

Take `COc1cc(NCCCCCCCNC(C)C)c2nccc(C)c2c1`: the growth with NCI-H23 lung was 81.4% (inactive) and 77.1% (inactive); in the assay with NCI-H226 lung it was 90.9% (inactive) and 75.7% (inactive); in the assay on NCI-H322M lung it was 87% (inactive) and 68.5% (inactive); in the assay with HOP-62 NSCLC, 73.6% (inactive) and 72.1% (inactive); with NCI-H460 lung, 85.5% (inactive) and 57.2% (inactive); with HOP-92 NSCLC, 39.3% (inactive) and 75.6% (inactive). For the same compound, the growth in the assay on NCI-H522 lung was 89.1% (inactive) and 91.7% (inactive); with A549/ATCC NSCLC, 95.1% (inactive) and 90.6% (inactive); in the assay with 786-0 renal, 82.5% (inactive) and 82.1% (inactive); in the assay with COLO 205 colon, 53.8% (inactive) and -5.98% (active); with DU-145 prostate, 102% (inactive) and 91.4% (inactive); in the assay with K-562 leukemia, 54.8% (inactive) and 7.58% (active). Further, the growth with MALME-3M melanoma was 94.6% (inactive) and 42.1% (inactive); with MDA-MB-231 breast, 68% (inactive) and 62.9% (inactive); in the assay with RXF 393 renal, 81.4% (inactive) and 107% (inactive); in the assay with SF-268 CNS it was 93.2% (inactive) and 82.1% (inactive); in the assay on SF-295 CNS, 71.8% (inactive); in the assay with SF-539 CNS it was 91.5% (inactive) and 73.1% (inactive). For the same compound, the growth was 107% (inactive) and 89.7% (inactive) in the assay with UACC-257 melanoma; 82.8% (inactive) and 68% (inactive) in the assay with M14 melanoma.

On to `Cc1nc(Nc2ccc(Cl)cc2)c2cnn(-c3ccccc3)c2n1`, for which the growth was 97.3% (inactive) in the assay on NCI-H23 lung; 96.6% (inactive) in the assay with NCI-H226 lung; 104% (inactive) in the assay on NCI-H322M lung; 108% (inactive) with HOP-62 NSCLC; 103% (inactive) with NCI-H460 lung; 95.4% (inactive) in the assay on HOP-92 NSCLC. The growth is 105% (inactive) in the assay on NCI-H522 lung; 110% (inactive) in the assay on A549/ATCC NSCLC; 103% (inactive) in the assay on 786-0 renal; 102% (inactive) in the assay with COLO 205 colon; 107% (inactive) in the assay with DU-145 prostate; 113% (inactive) in the assay on K-562 leukemia. For the same compound, the growth is 90.3% (inactive) with MALME-3M melanoma; 111% (inactive) in the assay with MDA-MB-231 breast; 93.6% (inactive) with RXF 393 renal; 99.8% (inactive) in the assay with SF-268 CNS; 97.1% (inactive) with SF-295 CNS; 99.9% (inactive) in the assay on SF-539 CNS. The results for the growth with UACC-257 melanoma and in the assay on M14 melanoma were 101% (inactive) and 100% (inactive), respectively.

In the case of `CCN(CC)CCO/N=C1\CC(c2ccc(OC)c(OC)c2)Oc2ccccc21` (stereo not given), the growth in the assay on NCI-H23 lung was 96.2% (inactive); with NCI-H226 lung, 84.7% (inactive); with NCI-H322M lung, 94.8% (inactive); with HOP-62 NSCLC, 104% (inactive); with NCI-H460 lung it was 104% (inactive); in the assay on HOP-92 NSCLC, 79.6% (inactive). In addition, the growth in the assay on NCI-H522 lung was 88.2% (inactive); in the assay with A549/ATCC NSCLC it was 97% (inactive); in the assay on 786-0 renal, 81.1% (inactive); in the assay on COLO 205 colon it was 97.5% (inactive); with DU-145 prostate, 105% (inactive); in the assay on K-562 leukemia, 82.6% (inactive). The growth in the assay on MALME-3M melanoma is 107% (inactive); with MDA-MB-231 breast, 101% (inactive); in the assay with RXF 393 renal, 65.5% (inactive); in the assay on SF-268 CNS, 99.3% (inactive); in the assay on SF-295 CNS it was 98.2% (inactive); with SF-539 CNS, 94.7% (inactive). For the same compound, the growth is 101% (inactive) in the assay on UACC-257 melanoma and 99.9% (inactive) in the assay on M14 melanoma.

Consider `COc1cc2oc3cc(=O)cc4oc(-c5ccccc5)cc(c2c2c1CCC(c1ccccc1)O2)c43` (stereo not given), for which the growth in the assay on NCI-H23 lung was 87.8% (inactive); in the assay on NCI-H226 lung, 64.4% (inactive); in the assay on NCI-H322M lung, 101% (inactive); in the assay on HOP-62 NSCLC, 91% (inactive); with NCI-H460 lung, 76.2% (inactive); in the assay with HOP-92 NSCLC, 81.1% (inactive). The growth with NCI-H522 lung is 86.6% (inactive); in the assay with A549/ATCC NSCLC, 96.2% (inactive); in the assay on 786-0 renal, 110% (inactive); in the assay on COLO 205 colon, 98.5% (inactive); in the assay on DU-145 prostate, 79.7% (inactive); with K-562 leukemia, 42.1% (inactive). The growth was 117% (inactive) in the assay on MALME-3M melanoma; 75.8% (inactive) in the assay with MDA-MB-231 breast; 78.6% (inactive) in the assay with RXF 393 renal; 85.1% (inactive) in the assay on SF-268 CNS; 70.5% (inactive) with SF-295 CNS; 78.7% (inactive) in the assay on SF-539 CNS. The figures for the growth in the assay with UACC-257 melanoma and in the assay with M14 melanoma were 99.9% (inactive) and 88.2% (inactive), respectively.

Turning to `CC1CCC(=O)N1c1ccc(N)cc1` (stereo not given), the growth in the assay on NCI-H23 lung was 103% (inactive); in the assay with NCI-H226 lung, 100% (inactive); with NCI-H322M lung, 96.4% (inactive); in the assay with HOP-62 NSCLC, 86.3% (inactive); in the assay with NCI-H460 lung, 106% (inactive); in the assay with HOP-92 NSCLC, 107% (inactive). The growth in the assay on NCI-H522 lung is 85.2% (inactive); with A549/ATCC NSCLC it was 89.1% (inactive); with 786-0 renal, 106% (inactive); with COLO 205 colon it was 104% (inactive); in the assay with DU-145 prostate, 105% (inactive); in the assay on K-562 leukemia it was 99.9% (inactive). In addition, the growth in the assay on MALME-3M melanoma was 105% (inactive); in the assay with MDA-MB-231 breast it was 101% (inactive); in the assay with RXF 393 renal, 112% (inactive); in the assay with SF-268 CNS it was 103% (inactive); with SF-295 CNS, 102% (inactive); with SF-539 CNS, 99.8% (inactive). Also, the growth was 88.7% (inactive) in the assay on UACC-257 melanoma and 104% (inactive) with M14 melanoma.

Turning to `Cn1c(N)c(N=O)c(=O)n(C)c1=O`, the growth was 96.2% (inactive) in the assay with NCI-H23 lung; 115% (inactive) and 104% (inactive) in the assay with NCI-H226 lung; 113% (inactive) and 88.7% (inactive) with NCI-H322M lung; 101% (inactive) and 108% (inactive) with HOP-62 NSCLC; 111% (inactive) and 102% (inactive) in the assay on NCI-H460 lung; 103% (inactive) with HOP-92 NSCLC. For the same compound, the growth with NCI-H522 lung was 97% (inactive) and 73.4% (inactive); in the assay on A549/ATCC NSCLC, 106% (inactive) and 96.8% (inactive); in the assay on 786-0 renal, 108% (inactive) and 103% (inactive); with COLO 205 colon, 107% (inactive) and 117% (inactive); in the assay with DU-145 prostate, 108% (inactive) and 102% (inactive); in the assay on K-562 leukemia, 86.8% (inactive) and 108% (inactive). Moreover, the growth was 115% (inactive) and 90.9% (inactive) with MALME-3M melanoma; 108% (inactive) and 98.7% (inactive) in the assay on MDA-MB-231 breast; 170% (inactive) and 109% (inactive) in the assay with RXF 393 renal; 94.6% (inactive) and 90.7% (inactive) in the assay on SF-268 CNS; 105% (inactive) and 103% (inactive) in the assay on SF-295 CNS; 107% (inactive) and 100% (inactive) in the assay on SF-539 CNS. Besides, the growth is 101% (inactive) in the assay with UACC-257 melanoma; 100% (inactive) and 96.7% (inactive) in the assay with M14 melanoma.
